This is an account of results in PubChem BioAssay (NCI).

Test systems include SR leukemia; RPMI-8226 leukemia; OVCAR-8 ovarian; OVCAR-5 ovarian; OVCAR-4 ovarian; SK-OV-3 ovarian; IGROV1 ovarian; OVCAR-3 ovarian; HS 578T breast; NCI/ADR-RES ovarian; T-47D breast; BT-549 breast; MDA-MB-435 melanoma; SW-620 colon; MCF7 breast; HCT-116 colon; HCC-2998 colon; KM12 colon.
Experiment in all cases: NCI-60 one-dose screen, 48 h (100 = growth as untreated, 0 = no growth, -100 = all killed)
Details in all cases: 10 µM unless noted

The structures appear in SMILES notation. The panel holds about 83,000 compounds, 20% with a hit somewhere; the sample as a whole holds those more often.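 Each cell line was grown in a 96-well plate and treated with one concentration of compound for 48 hours. Values below 10 were considered active.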 Values without a mark were called inactive. Active and inactive are the calls of the source.

For the compound `C=C(Cl)COC(=O)C(C)(C)O`, the growth in the assay on SR leukemia was 91.2%; with RPMI-8226 leukemia it was 99.5%; in the assay on OVCAR-8 ovarian, 98.7%; in the assay on OVCAR-5 ovarian, 102%; in the assay on OVCAR-4 ovarian, 93.3%; in the assay with SK-OV-3 ovarian it was 97.2%. Further, the growth in the assay with IGROV1 ovarian was 109%; in the assay on OVCAR-3 ovarian, 109%; in the assay with HS 578T breast it was 110%; with NCI/ADR-RES ovarian it was 95.2%; in the assay with T-47D breast it was 99.1%; in the assay on BT-549 breast it was 104%. The growth was 104% with MDA-MB-435 melanoma; 107% in the assay on SW-620 colon; 93.3% in the assay on MCF7 breast; 99.4% in the assay with HCT-116 colon; 102% in the assay with HCC-2998 colon; 102% with KM12 colon.
For `O=C1c2ccccc2C2(c3ccc(O)cc3)c3ccccc3Oc3cccc1c32` (stereo not drawn), the growth in the assay on SR leukemia was 9.2% (active); in the assay with RPMI-8226 leukemia, 17.8%; in the assay on OVCAR-8 ovarian, 66.8%; with OVCAR-5 ovarian it was 30.7%; in the assay on OVCAR-4 ovarian, 86.9%; in the assay with SK-OV-3 ovarian, 25.7%. The growth with IGROV1 ovarian is 59.9%; in the assay with OVCAR-3 ovarian, 11.2%; in the assay with HS 578T breast it was 25.8%; in the assay on T-47D breast it was 21.8%; in the assay with BT-549 breast, 55.1%; with MDA-MB-435 melanoma it was -3.86% (active). Moreover, the growth in the assay on SW-620 colon is 22.7%; in the assay on MCF7 breast, 23.1%; in the assay with HCT-116 colon it was 14.1%; with HCC-2998 colon it was 34.6%; in the assay with KM12 colon, 15%.
For `OC(CBr)c1ccnc2ccccc12` (stereo not drawn), the growth is 98.7% with SR leukemia; 87.4% in the assay on RPMI-8226 leukemia; 98.2% in the assay with OVCAR-8 ovarian; 106% with OVCAR-5 ovarian; 110% in the assay on OVCAR-4 ovarian; 105% in the assay with SK-OV-3 ovarian. Also, the growth with IGROV1 ovarian is 102%; in the assay on OVCAR-3 ovarian it was 106%; in the assay on HS 578T breast it was 99.6%; in the assay with T-47D breast it was 89.1%; in the assay with BT-549 breast, 92%; in the assay with MDA-MB-435 melanoma it was 100%. Moreover, the growth in the assay on SW-620 colon is 104%; in the assay with MCF7 breast it was 96.3%; in the assay on HCT-116 colon, 90.7%; in the assay on HCC-2998 colon, 103%.
As to `C/C(=N\NC(N)=S)c1nc2ccc(Cl)cc2[nH]1`, the growth was 30.5% with SR leukemia; 57.6% in the assay on RPMI-8226 leukemia; 39.1% with OVCAR-8 ovarian; 69.8% in the assay on OVCAR-5 ovarian; 32.3% in the assay with OVCAR-4 ovarian; 47.1% in the assay with SK-OV-3 ovarian. Also, the growth with IGROV1 ovarian was 58.9%; in the assay with OVCAR-3 ovarian, 50.1%; in the assay on NCI/ADR-RES ovarian it was 31.1%; in the assay on T-47D breast it was 40.5%; with BT-549 breast, 74.9%; with MDA-MB-435 melanoma, 54.6%. Besides, the growth with SW-620 colon is 41.4%; with MCF7 breast, 8.53% (active); with HCT-116 colon, 35.6%; in the assay with HCC-2998 colon it was 55.8%; in the assay on KM12 colon, 32.1%.
On to `Nc1ccc(CCCCc2ccccc2)c(Cl)c1`, for which the growth is 92.7% in the assay on SR leukemia; 85.4% in the assay on RPMI-8226 leukemia; 94% in the assay on OVCAR-8 ovarian; 96.7% in the assay with OVCAR-5 ovarian; 84.4% in the assay with OVCAR-4 ovarian; 98.7% in the assay on SK-OV-3 ovarian. Moreover, the growth in the assay with IGROV1 ovarian is 87.2%; with OVCAR-3 ovarian, 94.3%; in the assay on HS 578T breast, 93.7%; with T-47D breast, 89.9%; with BT-549 breast, 91.9%; in the assay with MDA-MB-435 melanoma, 99.1%. Besides, the growth in the assay on SW-620 colon was 92.3%; with MCF7 breast it was 98.6%; in the assay with HCT-116 colon, 92.6%; with HCC-2998 colon, 113%; in the assay with KM12 colon, 101%.
`CC(C)CCC[C@@H](C)[C@H]1CCC2C3=CCC4C(=O)C=CC(=O)C4C3CC[C@@]21C` (stereo partly drawn): the growth with SR leukemia was 13.2%; in the assay with RPMI-8226 leukemia, 8.72% (active); in the assay on OVCAR-8 ovarian it was 0.168% (active); in the assay on OVCAR-5 ovarian, 7.74% (active); in the assay with OVCAR-4 ovarian it was -9.33% (active); in the assay on SK-OV-3 ovarian it was 10.5%. For the same compound, the growth with IGROV1 ovarian is -63.2% (active); with OVCAR-3 ovarian, 2.72% (active); in the assay on HS 578T breast, 8.12% (active); in the assay on T-47D breast, -18.9% (active); in the assay with BT-549 breast, -1.63% (active); in the assay on MDA-MB-435 melanoma it was 5.05% (active). Besides, the growth with SW-620 colon was -10.1% (active); in the assay on MCF7 breast it was 8.65% (active); with HCT-116 colon, -75.5% (active); in the assay with HCC-2998 colon, 12.4%; in the assay on KM12 colon, 7.56% (active).
With `O=C(O)C1C[C@](O)(c2ccc(F)cc2)[C@@H](c2ccc(F)cc2)O1` (stereo partly drawn), the growth with SR leukemia was 73.8%; in the assay with RPMI-8226 leukemia, 69.1%; in the assay with OVCAR-8 ovarian, 95.1%; with OVCAR-5 ovarian, 90.8%; in the assay on OVCAR-4 ovarian, 107%; with SK-OV-3 ovarian, 97.5%. Moreover, the growth in the assay on IGROV1 ovarian was 71.8%; in the assay with HS 578T breast, 124%; in the assay with NCI/ADR-RES ovarian it was 96.5%; in the assay on T-47D breast, 88.2%; in the assay on BT-549 breast, 71%; in the assay with MDA-MB-435 melanoma, 99.1%. Moreover, the growth with SW-620 colon is 116%; in the assay with MCF7 breast, 97.5%; in the assay with HCT-116 colon, 100%; in the assay with HCC-2998 colon it was 115%; in the assay on KM12 colon, 131%.
Regarding `CCOc1ccc2nc(-c3cccc(OCC(=O)NC(C)C)c3)nc(Nc3ccc(-c4cn[nH]c4)cc3)c2c1`, the growth was 0.178% (active) in the assay on SR leukemia; -18.4% (active) with RPMI-8226 leukemia; -22.7% (active) in the assay with OVCAR-8 ovarian; 40.8% with OVCAR-5 ovarian; -60.3% (active) in the assay on OVCAR-4 ovarian; 68.4% with SK-OV-3 ovarian. Moreover, the growth in the assay with IGROV1 ovarian is 20.9%; with OVCAR-3 ovarian it was -3.59% (active); in the assay on NCI/ADR-RES ovarian, 14.3%; with T-47D breast, -25.2% (active); in the assay on BT-549 breast, -44.2% (active); with MDA-MB-435 melanoma, 6.53% (active). Moreover, the growth was 7.06% (active) with SW-620 colon; -16.8% (active) in the assay on MCF7 breast; 5.64% (active) in the assay on HCT-116 colon; 24.6% in the assay with HCC-2998 colon; 5.29% (active) in the assay on KM12 colon.
As for `CCCNCC(=O)Nc1ccc(C(=O)OC(C)(C)CC)cc1`, the growth was 90.6% with SR leukemia; 99.8% in the assay with RPMI-8226 leukemia; 104% with OVCAR-8 ovarian; 111% with OVCAR-5 ovarian; 118% in the assay on OVCAR-4 ovarian; 105% in the assay on SK-OV-3 ovarian. Also, the growth in the assay with IGROV1 ovarian was 99.5%; in the assay with OVCAR-3 ovarian, 102%; in the assay on NCI/ADR-RES ovarian it was 105%; in the assay with T-47D breast, 103%; in the assay on BT-549 breast, 77.4%; with MDA-MB-435 melanoma, 113%. Besides, the growth with SW-620 colon was 105%; in the assay on MCF7 breast, 103%; in the assay on HCT-116 colon it was 84.1%; with HCC-2998 colon it was 99.9%; in the assay with KM12 colon, 104%.
